# 697 NFkB inh: inhibitors of the PMA/ionomycin-induced NF-kB reporter in 697 B cells | 697 B-cell NF-kB luciferase reporter, 16 h | inhibition, % at 4 µM | 0.33% of 330,000 active | AID 435022; in the data active = inhibition above about 35%
# Mdm2-MdmX inh: inhibitors of human Mdm2/MdmX interaction | 3% of 330,000 active | O15151+Q00987 | SaOS-2 split-luciferase Mdm2/MdmX complementation, luminescence | inhibition, % at 8 µM;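 active = inhibition of at least 50% at 8 µM in the primary screen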
# Target sequence (O15151 whole entry, looked up): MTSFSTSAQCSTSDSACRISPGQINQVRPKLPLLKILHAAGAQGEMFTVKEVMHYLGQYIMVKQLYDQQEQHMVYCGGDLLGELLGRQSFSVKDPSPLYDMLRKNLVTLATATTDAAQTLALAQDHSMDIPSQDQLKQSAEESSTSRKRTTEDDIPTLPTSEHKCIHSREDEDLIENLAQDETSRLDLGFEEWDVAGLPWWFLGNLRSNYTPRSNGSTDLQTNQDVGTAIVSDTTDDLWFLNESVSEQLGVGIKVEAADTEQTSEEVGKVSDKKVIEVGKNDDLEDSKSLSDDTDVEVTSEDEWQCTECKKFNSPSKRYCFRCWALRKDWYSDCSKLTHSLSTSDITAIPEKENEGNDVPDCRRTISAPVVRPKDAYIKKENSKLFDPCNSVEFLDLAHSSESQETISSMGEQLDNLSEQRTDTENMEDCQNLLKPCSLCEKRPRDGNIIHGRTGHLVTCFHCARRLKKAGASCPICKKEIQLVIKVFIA
# Target sequence (Q00987 whole entry, looked up): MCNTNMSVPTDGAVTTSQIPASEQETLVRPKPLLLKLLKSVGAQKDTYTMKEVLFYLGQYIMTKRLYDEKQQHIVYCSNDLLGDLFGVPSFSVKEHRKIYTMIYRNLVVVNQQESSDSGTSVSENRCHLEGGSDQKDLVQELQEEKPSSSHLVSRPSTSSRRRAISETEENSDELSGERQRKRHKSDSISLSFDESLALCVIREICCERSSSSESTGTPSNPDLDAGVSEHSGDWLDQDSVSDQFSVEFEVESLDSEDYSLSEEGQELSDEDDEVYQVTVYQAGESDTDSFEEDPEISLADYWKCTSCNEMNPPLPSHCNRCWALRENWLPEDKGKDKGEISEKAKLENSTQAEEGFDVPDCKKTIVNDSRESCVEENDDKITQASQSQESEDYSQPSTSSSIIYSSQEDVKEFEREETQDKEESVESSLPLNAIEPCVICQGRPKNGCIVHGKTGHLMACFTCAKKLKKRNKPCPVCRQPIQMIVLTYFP
# Jurkat NFkB inh: inhibitors of the PMA/ionomycin-induced NF-kB reporter in Jurkat cells | 0.53% of 330,000 active | inhibition, % at 4 µM | AID 435003 | PMA/ionomycin-induced NF-kB luciferase reporter, luminescence; in the data active = inhibition above about 50%
# Shn3 3UTR inh: inhibitors of Schnurri-3 3'UTR reporter in osteoblasts. Clone20 osteoblast Shn3 3'UTR firefly luciferase, 24 h. inhibition, % at 12.5 µM. 0.52% of 360,000 active. AID 588674;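 active = mean inhibition of at least 75% with every replicate also reaching 75%; inconclusive = mean inhibition at least 75% but some replicate below; inactive = mean inhibition below 75%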;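 also: 0% = median of neutral control wells and 100% = pilot-screen positive control compound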
# Gli-Sufu block: antagonists of Gli-Sufu signaling; Sufu-KO-LIGHT fibroblasts, Gli luciferase reporter luminescence; inhibition, % at 5 µM; 0.74% of 340,000 active; AID 588413;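 active = inhibition above about 55%, limit read from the data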;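 also: 0% = DMSO-treated cells and 100% = wells with medium but no cells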
# Mdm2 MdmX conf: confirmation of human Mdm2/MdmX interaction inhibitors | Mdm2-MdmX binding, luminescent assay | shares compounds with Mdm2-MdmX inh | inhibition, % at 8 µM | 55% of 10,000 active; in the data active = inhibition above about 40%
# Full FLuc ctr: full-length luciferase inhibition in Mdm2/MdmX counter-screen; 77% of 6,200 active; shares compounds with Mdm2-MdmX inh; SaOS-2 full-length luciferase counterscreen, luminescence; inhibition, % at 8 µM; AID 504607;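 active = mean inhibition at 8 µM reaching about 37%, which flags the compound as non-specific, limit read from the data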;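 also: p53-null SaOS-2 cells with luciferase driven by a doxycycline-inducible promoter; compound on cells about two nights before reading with doxycycline added after day one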
# Gli-Sufu confirm: Gli-SUFU antagonism confirmation, single concentration; shares compounds with Gli-Sufu block; inhibition, % at 5 µM; 40% of 2,500 active; Sufu-KO-LIGHT cells, Gli luciferase reporter, luminescence;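 active = mean inhibition at 5 µM reaching about 45%, limit read from the data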;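 also: plate controls were DMSO-treated cells for no effect and wells lacking cells for full effect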
# Gli cytotox: cytotoxic in Gli-SUFU antagonist counter-screen | Sufu-KO-LIGHT cells cytotoxicity, ATP luminescence | shares compounds with Gli-Sufu block | 32% of 2,500 active | cytotoxicity, % at 5 µM;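 active = mean cytotoxicity at 5 µM above about 25%, limit read from the data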;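 also: cells exposed to compound overnight for roughly 16 to 18 hours; plate controls were DMSO wells with cells for no effect and medium without cells for full effect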
# Wnt3a counter: inhibits Wnt3a reporter, counter-screen for Gli-SUFU antagonists; shares compounds with Gli-Sufu block; Wnt-LIGHT cells, Wnt3a-driven luciferase reporter, luminescence; inhibition, % at 6.25 µM; 20% of 2,500 active; AID 651995;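 active = mean inhibition above about 25%, limit read from the data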
# Active calls of the source: *; ? = inconclusive; / = not tested or not shown; ! = not active in a repeat. An excerpt weighted towards active compounds, which were near 3.8% of everything screened.
SMILES,697 NFkB inh,Mdm2-MdmX inh,Jurkat NFkB inh,Shn3 3UTR inh,Gli-Sufu block,Mdm2 MdmX conf,Full FLuc ctr,Gli-Sufu confirm,Gli cytotox,Wnt3a counter
O=C(N=C1SC2CS(=O)(=O)CC2N1Cc1ccccc1Cl)C1CC1 (stereo not given),8.4,-10.3,-4.4,5.5,-4.9,/,/,/,/,/
O=C(NC1CCCCC1)C(c1ccc(F)cc1)N(CCCN1CCOCC1)C(=O)c1ccc(CN2CCOCC2)o1 (stereo not given),-34.8,-25.0,-13.5,8.4,-4.3,/,/,/,/,/
CCc1ccc(/C=C/C(=O)c2cc(Br)ccc(=O)c2O)cc1,-22.1,52.0*,5.8,13.7,3.2,39.0,40.3*,/,/,/
CCc1ccc(/C=C/c2c[nH]c3ccccc23)[n+](CC)c1,3.9,53.4*,36.6,81.0,77.9*,44.0*,58.9*,82.5*,31.5*,45.6*
CCc1ccc(Oc2coc3cc(OCC(=O)Nc4cc(C)ccc4C)ccc3c2=O)cc1,-9.5,52.2*,3.2,25.3,1.1,14.4,/,/,/,/
CCN(c1cccc(C)c1)S(=O)(=O)c1cc(CN2C(=O)c3cccnc3C2=O)ccc1OC,1.7,22.1,1.2,-0.5,-12.8,/,/,/,/,/
CC1(C(=O)NS(=O)(=O)c2ccc(F)cc2F)CCN1C(=O)Cc1ccc(Cl)cc1Cl (stereo not given),/,/,/,7.2,/,/,/,/,/,/
COC(=O)c1ccc(-c2ccc(OC)c([C@H]3[C@H]4C=CC[C@@H](C)[C@@H]4C(=O)N3Cc3ccccc3)c2)cc1,30.7,61.8*,-23.5,3.4,53.9,45.1*,45.8*,50.2*,37.6*,-2.1
Cc1ccc2nc(CSc3nnc4ccccn34)cc(=O)n2c1,5.7,15.4,10.3,-8.4,-15.2,/,/,/,/,/
CC(C)OC(=O)c1c(N)n(CCCN2CCOCC2)c2nc3ccccc3nc12,11.9,10.6,7.0,-15.4,-0.8,/,/,/,/,/
O=C(NC1CCN(Cc2ccccc2)CC1)C1CCN(S(=O)(=O)c2cccc([N+](=O)[O-])c2)CC1,-7.0,9.6,11.5,10.4,-4.1,/,/,/,/,/
COCC(C)n1c(C)cc(C(=O)COC(=O)c2cc(=O)[nH]c3ccccc23)c1C (stereo not given),-7.9,57.9*,-7.0,32.3,50.7,68.1*,97.1*,69.0*,26.2*,80.8*
C(=C\c1ccccc1)/CN1CCN(C(c2ccccc2)c2nnnn2C2CCCCC2)CC1 (stereo not given),/,/,/,-10.0,/,/,/,/,/,/
Nc1nc2ccccc2n1/N=C/c1ccc([N+](=O)[O-])s1,-28.2,56.3*,18.6,29.3,54.3,47.2*,47.5*,52.6*,19.0,-117.8
COCC(C)n1c(SCc2cc(=O)n3cc(C)ccc3n2)nc2ccccc2c1=O (stereo not given),-11.0,51.0*,2.3,-5.6,3.5,10.1,/,/,/,/
Cc1cc(Br)ccc1NC(=O)CN1CCN(c2ccccn2)CC1,-18.9,9.2,-1.9,-2.3,4.4,/,/,/,/,/
CC(C)C(=O)NC(c1cccc([N+](=O)[O-])c1)c1c(O)ccc2ccccc12 (stereo not given),23.1,5.4,-3.6,-25.7,-1.4,/,/,/,/,/
Cc1ccc(N(CC(=O)NC2CCCCC2)S(=O)(=O)c2cccs2)cc1,-4.2,66.1*,1.3,2.9,4.1,11.6,/,/,/,/
CCOC(=O)c1sc(NC(=O)c2cc(-c3ccccc3)nc3ccccc23)c(C#N)c1C,-16.4,94.1*,-16.2,77.6,53.0,90.6*,47.1*,73.8*,11.4,65.3*
Cc1ccc(CNC(=O)c2ccc3c(=O)c(O)c(-c4ccc(C)cc4)[nH]c3c2)cc1,-13.8,58.4*,39.1,87.2*,65.8*,55.2*,29.0,63.0*,11.6,70.1*
CC1CCC(C(C)C)C(OC(=O)Cn2c(-c3ccccc3)[n+](C)c3ccccc32)C1 (stereo not given),-24.4,93.1*,49.1,86.1*!,86.9*,94.0*,37.9*,89.4*,38.2*,38.0*
CCOC(=O)C1=C(C)NC(C)=C(C(=O)OCC)C1C(=O)OCC(=O)NCc1ccccc1OC,-16.4,-5.2,-2.3,5.2,7.1,/,/,/,/,/
Cc1nc2ccccc2c(N)c1C(=O)/C=C/c1ccccc1,-35.2,76.3*,13.9,-1.5,61.3*,33.0,75.0*,14.6,-1.5,-55.2
CCCOc1ccc(Oc2nc(-c3ccncc3)nc3ccccc23)cc1,17.1,10.8,1.2,4.7,2.6,/,/,/,/,/
CCOc1ccc2nc(N/C(N)=N/C(=S)Nc3cccc(C)c3)nc(C)c2c1,1.8,7.8,12.6,20.6,-23.3,/,/,/,/,/
SMILES,697 NFkB inh,Mdm2-MdmX inh,Jurkat NFkB inh,Shn3 3UTR inh,Gli-Sufu block,Mdm2 MdmX conf,Full FLuc ctr,Gli-Sufu confirm,Gli cytotox,Wnt3a counter
COC(=O)Cc1[nH]n(-c2nc3ccccc3s2)c(=O)c1C(C)=Nc1ccc(C)cc1,14.6,56.2*,44.9,48.9,90.2*,55.7*,32.2,93.6*,13.8,106.2*
CCCC(=O)NC(c1ccc(Cl)cc1)c1ccc2cccnc2c1O (stereo not given),-24.4,78.1*,46.5,84.6,85.8*,83.5*,57.0*,82.4*,34.8*,71.4*
O=C(Cc1ccc(Cl)cc1)N1CCN(c2ccccc2)CC1,-30.5,-47.4,-0.2,7.1,52.5,/,/,23.3,13.0,-40.2
CCOc1ccc2oc(C(=O)N3CCN(c4ccccn4)CC3)c(C)c2c1,3.0,19.2,24.7,-11.8,-6.0,/,/,/,/,/
Cc1cc(Nc2cccc(Cl)c2)nc(NCc2ccccc2)n1,-31.6,58.6*,-7.0,86.9*,73.8*,39.6,61.9*,52.0*,31.9*,-8.9
CCCc1cc(-c2[nH]ncc2-c2ccc(C(=O)OCC)o2)c(O)cc1O,-7.6,56.2*,-0.3,26.4,2.4,18.5,/,/,/,/
Fc1ccc(-n2nnnc2-c2cnc(-c3cccs3)nc2C(F)(F)F)cc1,-44.8,56.2*,11.8,90.4*,51.3,43.5*,58.7*,56.1*,30.6*,-13.1
CC(C)c1nc(SCC(=O)N2CCCc3ccccc32)c2c(=O)n(C)c(=O)n(C)c2n1,-3.4,55.2*,-8.9,31.7,14.1,46.9*,51.4*,/,/,/
CCOC(=O)c1c(C)[nH]c(C(=O)Cn2nnc(-c3ccc(Cl)cc3)n2)c1C,9.3,31.9,-18.4,-2.9,56.4*,/,/,12.1,13.3,-11.0
CC(Sc1nnc(NCc2ccccc2)s1)C(=O)Nc1ccc2c(c1)C(=O)c1ccccc1C2=O (stereo not given),-85.8,23.5,-15.1,-22.7,-68.2,/,/,/,/,/

# Bioassay records deposited in PubChem BioAssay by several laboratories.
